Bioassay records deposited in PubChem BioAssay by National Center for Advancing Translational Sciences (NCATS).
This is a sample that favours compounds with a hit; in the whole collection about 11% have one here.
HEK293 tox – cytotoxic compounds in HEK 293 cells; HEK 293 viability, ATP luminescence (CellTiter-Glo), 48-72 h; Potency, µM (top dose mostly 115 µM), inactives show at the highest dose activity change, negative = cytotoxicity, actives largely listed as inhibitors; actives 6.6% (n = 94,000); also: nearly all actives have a fitted effect of over 60% in size
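HEK 293 cells seeded at 250 cells/well were exposed to compound for 48 or 72 hr at 37 degree Celsius. Viability taken as ATP content by CellTiter-Glo luminescence.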
hNpr1 antagonist – blocks ANP-stimulated signaling of human Npr1 receptor. AID 1347048. Potency, µM (top dose mostly 46.3 µM), for the others: at the highest dose activity change, negative = inhibition, hits mostly inhibitors. HEK293 hNpr1 GloSensor cGMP, ANP-stimulated luminescence. actives 1.6% (n = 76,000); calls by dose curve; also: nearly all actives have a fitted effect of over 60% in size
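HEK293 cells stably expressing human Npr1 and cGMP GloSensor pGS-40F, loaded 2 h with 2% GloSensor reagent, given compound 30 min at room temperature. Luminescence read before and 20 min after 0.1 nM hNppA.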
Luciferase inh – Photinus pyralis luciferase inhibition | P08659 | purified P. pyralis luciferase, luminescence, biochemical | Potency, µM (doses to about 115 µM), usual class: inhibitors | actives 2.5% (n = 76,000); also: nearly all actives have a fitted effect of over 65% in size
Target sequence (P08659 whole entry, looked up): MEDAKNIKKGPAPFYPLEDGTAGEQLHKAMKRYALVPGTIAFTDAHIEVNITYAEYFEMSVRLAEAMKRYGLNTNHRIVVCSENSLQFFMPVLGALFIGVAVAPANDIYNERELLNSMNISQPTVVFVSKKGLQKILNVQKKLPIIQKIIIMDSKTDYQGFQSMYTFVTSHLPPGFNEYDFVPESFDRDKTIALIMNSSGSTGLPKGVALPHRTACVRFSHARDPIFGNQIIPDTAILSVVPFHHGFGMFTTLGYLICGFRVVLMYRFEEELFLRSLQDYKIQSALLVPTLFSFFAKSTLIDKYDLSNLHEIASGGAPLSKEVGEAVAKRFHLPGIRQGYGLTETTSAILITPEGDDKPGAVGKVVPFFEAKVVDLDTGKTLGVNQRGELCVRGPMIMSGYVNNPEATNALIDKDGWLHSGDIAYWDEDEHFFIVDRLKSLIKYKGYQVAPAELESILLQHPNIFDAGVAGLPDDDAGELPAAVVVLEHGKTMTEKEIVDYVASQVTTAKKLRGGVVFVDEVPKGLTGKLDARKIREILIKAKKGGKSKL
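Biochemical qHTS: compound (6-point titration) added to 10uM D-luciferin plus 10uM ATP in Tris acetate pH 7.5 buffer with Mg, Tween-20 and BSA, then purified enzyme at 10nM; light output imaged.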
3T3 cytotox – cytotoxic compounds in NIH 3T3 cells; NIH 3T3 viability, CellTiter-Glo ATP luminescence, 48-72 h; actives 4.3% (n = 94,000); Potency, µM (top dose mostly 96.7 µM), without a hit: top-dose activity change, negative = cytotoxicity, hits mostly inhibitors; also: nearly all actives have a fitted effect of over 55% in size
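Viability of NIH 3T3 cells after 48 or 72 hr compound treatment at 37 °C was assessed by CellTiter-Glo, with luminescence imaged following a 10 min room-temperature step.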
Active calls of the source: *; i = inactive; u = inconclusive; x = no result given; [ ] = another dose, or the depositor's remark. Unless noted, calls follow the shape of the dose curve; as a rule, active = well fitted curve in the direction sought with a large enough effect; inconclusive = small, poorly fitted or top-dose-only effect, or another doubt; inactive = no such curve, though single readings can be large; an effect the other way counts as inactive or inconclusive. % is scaled to controls: 0 for no effect and ±100 for the full control effect; potency is read from the fitted curve at half-maximal effect.

SMILES	HEK293 tox	hNpr1 antagonist	Luciferase inh	3T3 cytotox
CC(C)CCN1CCCC2(C1)C(=NC1CCCC1)NC(=O)N2c1cccnc1 (stereo not drawn)	u	x	x	7.08µM*
O=C(C1CCCN([S+](=O)([O-])c2cccs2)C1)N1CCCC(c2nc3ncccc3[nH]2)C1 (stereo not drawn)	89.1µM*	x	x	u
O=C(C1CC1)N1CCC(c2nc(C3CCOCC3)no2)CC1	-2.4%	5.7%	i	-8.0%
CCNC(=O)N[C@H]1CO[C@H]2[C@@H]1OC[C@@H]2Nc1nccc(-c2ccc(-c3ccccc3)cc2)n1	10µM*	11.2µM*	u	-29.5%
Fc1ccc(-c2ccc3ncc(Nc4ncccn4)n3n2)cc1	-18.8%[172 µM]	9.0%[70.6 µM]	i	u
O=C1OC[C@@H]2CCN(S(=O)(=O)Cc3ccccc3)Cc3ccc(F)cc3N12	-25.8%[172 µM]	1.6%[70.6 µM]	i	-13.4%[174 µM]
Cc1nc2cccnc2n1CC1CCCN(S(=O)(=O)c2ccc3c(c2)OCCO3)C1 (stereo not drawn)	u	-24.5%	i	u
FC1CCN(Cc2cn(Cc3ccccc3)nc2-c2cc3ccccc3o2)CC1	31.6µM*	-2.9%	i	u
CCc1[nH]c2ccc(CNC(=O)c3coc(CN4CCOCC4)c3)cc2c1C	-26.4%	1.8%	31.6µM*	-13.3%
O=C(NCc1ccccc1)Nc1cnc2c(c1)CCC2	u	x	x	-10.5%
COc1ccc(-c2[nH]nc3ncc(-c4ccccc4F)nc23)cc1F	u	-15.7%[70.6 µM]	i	50.1µM*
CNc1ccc(-c2noc([C@@H]3CCCN3C3CCC3)n2)cn1	-7.0%[172 µM]	2.3%[70.6 µM]	u	-4.7%[138 µM]
COc1ccc(-c2[nH]nc3ncc(C(=O)NCc4ccc(F)cc4)nc23)c(C)c1	31.6µM*	-18.7%[70.6 µM]	i	22.4µM*
Cc1ccc(Nc2ccnc(N3CCC(NC(=O)C4CC4)CC3)n2)cc1	44.7µM*	x	x	u
COc1ccc(-c2cnc3[nH]cc(CC(=O)NCc4cccnc4)c3c2)cc1OC	u	-2.2%[70.6 µM]	i	15.8µM*
O=c1[nH]c(C2CCCN(Cc3ccc(C(F)(F)F)cc3)C2)nn1-c1ccc(Cl)cc1 (stereo not drawn)	0.0%	-14.5%	i	-30.8%
COCCN1CCCC2(CCN(c3nc(OC)cc(OC)n3)C2)C1=O (stereo not drawn)	-0.7%	-2.7%	i	0.4%
COC(=O)c1cc2n(n1)CCCN(C(=O)c1cc(-c3ccccc3O)n[nH]1)C2	u	-19.2%	i	u
Cn1cccc1C(=O)N1CC(Oc2ccc(-c3nc(-c4ccccc4)no3)cc2)C1	u	-15.0%	u	-26.6%
CCN(CC)C(=O)CC[C@@H]1CNC(=O)[C@@H]2C[C@H](NC(=O)c3cccs3)CN12	2.2%[172 µM]	5.9%[70.6 µM]	i	i
Oc1ccccc1CN1CCNc2cnc(Oc3ccccc3)cc2C1	79.4µM*	u	i	u
COc1cccc(OCC(=O)c2ccc3c(c2)N(CCCC(=O)NCc2ccccc2)C(=O)CO3)c1	u	-1.9%	i	39.8µM*
COc1cccc(NC(=O)c2ccc3c(c2)N(C)C2CCCN2C3=O)c1 (stereo not drawn)	-15.1%	-9.9%	u	-3.2%
O=C1NC(=NC2CCCC2)C2(CCCN(Cc3ccccc3)C2)N1c1cccnc1 (stereo not drawn)	-10.1%	x	x	25.1µM*
Cc1ccsc1C(=O)N1CCC2(CC1)CC(N(C(=O)c1ccccc1)C1CC1)CCO2 (stereo not drawn)	50.1µM*	-7.0%	i	u
SMILES	HEK293 tox	hNpr1 antagonist	Luciferase inh	3T3 cytotox
COc1ccc(-n2nc(C3CCN(Cc4ccc(C#N)cc4)CC3)[nH]c2=O)cc1	22.4µM*	-58.2%	i	-27.7%
CCc1ccc(NC(=O)C2CC(=O)N(c3n[nH]c4cccc(F)c34)C2)cc1 (stereo not drawn)	-15.7%	1.0%	i	-0.1%
CCNC(=O)N1CCOc2ccc(CCC(=O)NCCc3ccccc3)cc2C1	-10.9%	1.8%	i	-28.9%
Cc1ncc2n1C(=O)N(C1CCN(C(=O)c3ccc(F)cc3)CC1)C2	-21.7%	10.9%	i	-16.2%
COc1ccc(CN2CCC3(CC2)COCCN3C(=O)OCc2ccccc2)cc1O	-20.3%[172 µM]	-2.4%[70.6 µM]	i	u
Cn1nc(C2CCN(C(=O)c3cncc(Br)c3)CC2)c2c1CCOC2	-0.2%	-1.1%	i	-18.1%
Cc1ccc(Nc2ccnc(N3CCC(NC(=O)c4ccc(F)cc4)CC3)n2)cc1	u	x	x	35.5µM*
